An excerpt weighted towards active compounds, which were near 4% of everything screened.
FLuc inh – qHTS Assay for Inhibitors of Firefly Luciferase | purified firefly luciferase, luminescence, 8 min | Potency, µM (titrated, usually from 57.1 µM), for the others: at the highest dose activity change, negative = inhibition, actives largely listed as inhibitors | Luciferin 4-monooxygenase (Photinus pyralis), P08659 | 72,000 tested, 2.2% active; also: % is scaled to controls: 0 for no effect and ±100 for the full control effect; nearly all actives have a fitted effect of over 40% in size
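qHTS concentration-response profiling: light output of P. pyralis luciferase with luciferin and 10 uM ATP, imidazole buffer pH 7.2. Read by luminescence after 8-min room-temperature incubation.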
Tau fil binding – qHTS Assay for Tau Filament Binding | Microtubule-associated protein tau (Homo sapiens), P10636 | recombinant tau filaments, thioflavin S fluorescence, 15 h; filaments grown with octadecylsulfate alongside compound | Potency, µM (doses to about 57.1 µM), for inactives: at the top dose activity change, negative = inhibition | 71,000 tested, 2% active;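 also: % is scaled to controls: 0 for no effect and ±100 for the full control effect; actives lower thioflavin S fluorescence by blocking filaments or displacing dye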
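Thioflavine S fluorescence (ex 450, em 510 nm) reports filaments formed from 1 uM human tau plus 30 uM ODS over 15 h at 37 C (10 mM HEPES pH 7.4, 100 mM NaCl, 5 mM DTT); compounds displacing dye or blocking filaments lower signal.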
Casp7 inh – qHTS Assay for Allosteric/Competitive Inhibitors of Caspase-7. recombinant caspase-7, Ac-DEVD-AFC fluorescence rate. AID 889, 2007. 75,000 tested, 0.02% active. Potency, µM (doses to about 57.5 µM), without a hit: top-dose activity change, negative = inhibition, actives largely listed as inhibitors. P55210; active = well fitted inhibition curve with a large enough effect in the main read-out, with a control signal flat, not every such curve was filed as active; inconclusive = small, poorly fitted or top-dose-only effect, or a change in a side signal; also: % of control where 0% means no effect
Caspase-1 inhib – qHTS Assay for Allosteric/Competitive Inhibitors of Caspase-1. Caspase-1 enzyme, Ac-WEHD-AFC fluorogenic rate. Potency, µM (highest dose often 57.5 µM), without a hit: top-dose activity change, negative = inhibition, most hits filed as inhibitors. 75,000 tested, 0.03% active;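 also: plate controls were vehicle for no effect and no substrate for full effect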
PK Bst – Pyruvate Kinase; purified pyruvate kinase, luminescence ATP production; ribose 5-phosphate activator present at AC10; 51,000 tested, 1.2% active; Potency, µM; in the data active = potency below about 11 µM; inconclusive = mostly about 12 µM to 25 µM;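 the screen sought inhibitors and activators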;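 also: scaled between full activation by ribose 5 phosphate and full inhibition by luteolin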
* marks the source's active call; other numbers are inactive results; i = inactive; u = inconclusive; x = no result shown; [ ] = remark or other dose. Unless noted, calls follow the shape of the dose curve; as a rule, active = well fitted curve in the direction sought with a large enough effect; inconclusive = small, poorly fitted or top-dose-only effect, or another doubt; inactive = no such curve, though single readings can be large; an effect the other way counts as inactive or inconclusive. Potency is read from the fitted curve at half-maximal effect.

SMILES	FLuc inh	Tau fil binding	Casp7 inh	Caspase-1 inhib	PK Bst
Cc1nn2cc(-c3ccc(-c4ccccc4)cc3)nc2s1	1µM*	-1%	-1%	-1%	x
OC(CCN1CCOCC1)(c1ccc(Cl)cc1)C1CCCCC1 (centres undefined)	3%	20µM*	-11%	-3%	>57
CCOC(=O)c1c(C)oc2c1c(C(c1ccncc1)N1CCOCC1)c(O)c1ccccc12 (centres undefined)	-15%	13µM*	-2%	-2%	x
Cc1ccc(N2C(=O)c3ccc(N)cc3C2=O)cc1C	-23%	12%	-24%	u	x
CC12C=C(/C=C/c3ccccc3)C(C)(C1)C(c1ccccc1)CC2=O (centres undefined)	x	x	1%[11.5 µM]	1%[11.5 µM]	x
COc1ccc(NC(=O)N2CC[C@@]3(CCCN(C(=O)c4ccco4)C3)C2)cc1	0%[11.4 µM]	-8%	1%	-1%	x
CCn1c2ccccc2c2nnc(SCc3ccccc3)nc21	-2%	-22%	-8%	-4%	x
CCNc1ncc2nc(CCc3ccccc3)c(=O)n(-c3ccccc3)c2n1	1%[11.4 µM]	374%	u	x	x
O=C(Nc1nc2c(s1)C(=O)CCC2)c1ccccc1	13µM*	14%	0%	-1%	x
CCOc1ccccc1N1CCN(S(=O)(=O)CC)CC1	-2%	-23%	-3%	0%	x
O=C1c2ccccc2C(=O)N1CCCSc1nc2ccccc2o1	2%	4µM*	-1%	-2%	x
C=CCn1cnc2c(c1=O)c1nc3ccccc3nc1n2-c1ccccc1	-4%	-11%	-11%	-16%	>57
CCC(CC)C(=O)NCc1ccc2c(c1)cc(C)n2C	-2%	-21%	-3%	-2%	>57
COc1ccc(Oc2ncc3nc(-c4cccs4)c(=O)n(Cc4cccs4)c3n2)cc1	1%[11.4 µM]	u	u	x	x
O=C(Nc1nc(=O)c2ccccc2s1)c1ccccc1	-20%[25.5 µM]	x	x	x	i
Cc1nc2ccccc2c(=O)n1/N=C/c1ccncc1	0%	1%	0%	0%	x
O=C(CN1C(=O)COc2ccc(Cl)cc21)Nc1ccc2c(c1)OCCO2	-2%	12%	0%	0%	3.6*
COC(=O)c1[nH]c2c(c1C)C(=O)CCC2	-1%	8%	1%	1%	>57
O=C(Nc1ccc2c(c1)OCO2)C1(S(=O)(=O)c2ccc(Cl)cc2)CC1	0%	16µM*	1%	2%	>57
O=c1c(O)c(-c2ccc(O)cc2)oc2cc(O)ccc12	-1%[11.4 µM]	-27%	u	x	x
CCCCCOC(=O)c1[nH]c2c(c1C)C(=O)C(C(=O)OC)C(C)C2 (centres undefined)	u	2%	-2%	-1%	>57
CN(C)c1nc(Nc2ccc(Cl)cc2)nc(OCC#N)n1	2%	169%	-2%	-5%	1.7*
CCOc1ccccc1/C=C(\C#N)C(N)=O	1%[11.4 µM]	-4%[11.4 µM]	0%[11.5 µM]	2%[11.5 µM]	x
Cc1cc(C)c2c(N)c(C(=O)Nc3nccs3)sc2n1	0.5µM*	352%	u	x	x
O=C(Nc1ccc(-c2noc(CCc3ccccc3)n2)cc1)c1ccco1	10µM*	49%	-6%	-8%	u
SMILES	FLuc inh	Tau fil binding	Casp7 inh	Caspase-1 inhib	PK Bst
O=C1C=CC2=C3c4cc(O)c(O)cc4C[C@]3(O)COC2=C1	x	x	-12%	-4%	x
CCN(CC)CCCn1c(-c2ccccc2)nc2c(N3CCOCC3)nc(C)nc21	x	-2%	0%	1%	x
COc1ccc(C2C(=O)c3ccccc3C2=O)cc1	x	x	1%	3%	x
CCN1CCN(c2nc3c(C)cccn3c(=O)c2/C=C(\C#N)S(=O)(=O)c2ccccc2)CC1	1%[25.5 µM]	x	x	x	>11
Cc1ccc(-c2noc(CN(C(=O)CCCN3C(=O)c4ccccc4C3=O)C(C)C)n2)cc1	-1%	16µM*	-3%	-1%	>57
Cc1cc(NC(=O)c2oc3ccccc3c2C)ccc1-n1cnnn1	10µM*	73%	-1%	-1%	i
